Where “and” joins values, the source holds several entries; their conditions need not be identical. Equal entries are not always repeated. The panel holds about 83,000 compounds, 20% with a hit somewhere; the sample as a whole holds those more often.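 Percent growth is the endpoint: 0 to 100 indicates growth inhibition (40 means 60% inhibition), 0 means no net growth, and negative values indicate cell death.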 Calls of active or inactive are those of the source.

In one assay the test system is LOX IMVI melanoma. Kind of assay: NCI-60 one-dose screen, 48 h (100 = growth as untreated, 0 = no growth, -100 = all killed). Particulars: 0.25 µM. On the procedure: Growth inhibition of the LOX IMVI human tumor cell line is measured as a screen for anti-cancer activity. Cells are grown in 96 well plates and exposed to the test compound for 48 hours. Compounds are tested at a single concentration, which is 10^-5 M for most compounds. The reported endpoint is percent growth (GI% or GIPRCNT), where numbers from 0 - 100% represent growth inhibition, and numbers from -100% - 0 represent cell death. For example, a value of 40 represents 60% growth inhibition. A value of 0 means no net growth occurred over the course of the experiment. A value of -40 indicates 40% of cells at the beginning of the experiment died by the end of the experiment. A value of -100 means all cells are dead at the end of the experiment.
NCI-60 Human Tumor Cell Lines Screen was performed using the standard one-dose NCI protocol, which is described in more detail at https://dtp.cancer.gov/discovery_development/nci-60/default.htm.
Compounds with GIPRCNT values below 10 were considered active. Activity score was based on GIPRCNT using the following formula: […]
Score is 0 for GIPRCNT values of 100 or above, 50 for GIPRCNT values of 0, and 100 for GIPRCNT values of -100.
Regarding `CCCCCCCCCCCCCCCc1ccc(Cl)c(O)c1Cl` (tested in a mixture with another compound), the growth is 19.4% (inactive).

The same assay, now with this note: 10 µM.
For `CC1(C)OB(c2ccc(Cn3cc(F)c(=O)[nH]c3=O)cc2)OC1(C)C`, the growth was 98.2% (inactive).

As for `CCc1ccccc1-n1c(N)c(C#N)c(-c2ccc(OC)c(OC)c2)c(C#N)c1=O`, the growth was 104% (inactive).

In the case of `O=C(O)c1sccc1O`, the growth was 80.3% (inactive).

For the compound `CCCCCCCCCCCCCCCc1ccc(Cl)c(O)c1Cl` (tested in a mixture with another compound), the growth is 99.2% (inactive).

The same assay, now with this note: 10 µM unless noted.
In the case of `CC1(c2ccc3ccccc3c2)CCC(=O)O1` (stereo not given), the growth is 93.1% (inactive).

Turning to `O=CC(O)C(O)C(O)CO` (stereo not given), the growth is 99.5% (inactive) and 100% (inactive).

On to `CC(O)Cn1cnc2c1c(=O)n(C)c(=O)n2C` (stereo not given), for which the growth is 87.1% (inactive).

For the compound `Nc1nc2ncc(CNc3ccc(C(=O)N[C@@H](CCc4nn[nH]n4)C(=O)O)cc3)nc2c(=O)[nH]1`, the growth is 99.5% (inactive) and 98.7% (inactive).

Regarding `O=C(O)C1(C(=O)O)CCC1.[NH2-].[NH2-].[Pt+2]`, the growth is 95.9% (inactive) and 87.9% (inactive).

Take `CCCCCN(CCCCC)CC(O)c1cc2c(c3ccccc13)CCCC2` (stereo not given): the growth was 43.1% (inactive) and 40.8% (inactive).

For `Cc1ccc(-c2noc(CC(=O)c3ccc([N+](=O)[O-])cc3)n2)cc1`, the growth was 89.5% (inactive).

Consider `COc1ccc(-c2ncnc3c2ncn3C/C=C/CCl)cc1`, for which the growth was 54.2% (inactive) and 70.1% (inactive).

Turning to `CCN(CC)C(=O)c1cccnc1`, the growth is 100% (inactive).

For `CC[N+](CC)(CC(=O)Nc1c(C)cccc1C)Cc1ccccc1`, the growth is 79% (inactive) and 98.3% (inactive).

For `O=S1(=O)CC(Br)C(Br)C1` (stereo not given), the growth was 81.3% (inactive) and 38.4% (inactive).

For `COc1ccc(NC(=S)Nc2ccccn2)cc1`, the growth is 89.8% (inactive).

Consider `CC(=O)C(/C=N/C(N)=O)=C(/C)O`, for which the growth is 92.9% (inactive).

Regarding `CCOC(=O)c1sc(N)nc1-c1ccccc1`, the growth was 95.5% (inactive).

As to `CC(CN=Cc1ccccc1O)N=Cc1ccccc1O` (stereo not given), the growth is 101% (inactive) and 88.8% (inactive).

With `CCOc1ccc2nc3cc(N)ccc3c(N)c2c1`, the growth was 82.5% (inactive).

For the compound `N=C1N=C(N)CS1`, the growth is 107% (inactive).

For the compound `Oc1ccccc1C=NCC1CCC(CN=Cc2ccccc2O)CC1` (stereo not given), the growth is 80.2% (inactive).

Regarding `O=c1c2ccccc2nc2n1Cc1nc3ccccc3c(=O)n1C2`, the growth was 96.1% (inactive) and 97.6% (inactive).

With `COc1cc(/C=N/Nc2nc3c([nH]2)c(=O)n(C)c(=O)n3C)ccc1O`, the growth was 98.2% (inactive) and 116% (inactive).

For the compound `OCCN1CCN(CCO)CC1`, the growth was 92.9% (inactive) and 93.2% (inactive) and 111% (inactive).

Consider `CC(=O)Nc1cc(S(=O)(=O)O)cc2cc(S(=O)(=O)O)c(N=Nc3ccccc3)c(O)c12`, for which the growth is 103% (inactive) and 98.7% (inactive).

Turning to `CCNC(=O)Nc1ccc(-c2nc3c(c(N4CCOC[C@@H]4C)n2)CCN(C2COC2)C3)cc1`, the growth was 33.9% (inactive) and 1.39% (active).

For `NC(=S)N/N=C(\c1ccc(Br)cc1)C1CC1`, the growth is 86.2% (inactive).

For the compound `COc1cc2c(Nc3ccc(Cl)c(Cl)c3F)ncnc2cc1OCC1C[C@@H]2CN(C)C[C@@H]2C1` (stereo not given in full), the growth is -92% (active) and -92.9% (active).

In the case of `NC(=S)NS(=O)(=O)c1ccc(N)cc1`, the growth is 105% (inactive).

On to `CN(C)c1ccc(C(Cc2ccc3ccccc3n2)Cc2ccc3ccccc3n2)cc1`, for which the growth is 31.3% (inactive) and 81.8% (inactive).

Turning to `CC(C)Cc1ccc(C(C)C(=O)NCc2ccc(Cn3c(=O)sn(CCCI)c3=O)cc2)cc1` (stereo not given), the growth is 99.6% (inactive) and -96.6% (active).

In the case of `O=C1OC(Oc2ccc(Br)cc2)(c2ccccc2)c2ccccc21` (stereo not given), the growth is 77.5% (inactive) and 83.2% (inactive).

As for `COC(=O)/C=C/c1cc(O)c2c(c1)C(C(=O)OC)C(c1ccc(O)c(O)c1)O2` (stereo not given), the growth is 20.8% (inactive) and 16.3% (inactive).

For `O=C(CN1CCOCC1)N1CCOCC1`, the growth was 99.6% (inactive) and 100% (inactive).

For the compound `NCCSC(C[N+](=O)[O-])c1ccccc1Cl` (stereo not given), the growth is 31.4% (inactive).

Staying with this assay, now noted: 50 µM.
Take `CC1(C)OB(c2ccc(Cn3cc(F)c(=O)[nH]c3=O)cc2)OC1(C)C`: the growth is 52.6% (inactive).

The assay is the same for the next values; noted with them: 100 µM.
Take `CCc1ccccc1-n1c(N)c(C#N)c(-c2ccc(OC)c(OC)c2)c(C#N)c1=O`: the growth is 57.8% (inactive).

Take `O=C(O)c1sccc1O`: the growth is 2.04% (active).
